DT40 TDP1 CPT: qHTS for Inhibitors of human tyrosyl-DNA phosphodiesterase 1 (TDP1): qHTS in cells in presence of CPT. chicken DT40 Tdp1-/-;hTDP1 cells + 20 nM CPT, ATP luminescence, 48 h. Potency, µM (highest dose often 46.2 µM), for the others: at the top dose activity change, negative = growth inhibition, usual class: inhibitors. actives 12% (n = 420,000); also: potency is read from the fitted curve at half-maximal effect; % is scaled to controls: 0 for no effect and ±100 for the full control effect; nearly all actives have a fitted effect of over 55% in size
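Chicken DT40 Tdp1-/- cells complemented with human TDP1, 400 cells/well, exposed to compounds plus 20 nM camptothecin for at least 48 h at 37 C; viability read as ATP content by CellTiter-Glo luminescence.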
TGFb SMAD3 inh: qHTS for Inhibitors of TGF-b; HepG2 CAGA-GFP TGF-b/SMAD3 reporter, GFP fluorescence, 18 h; TGF-beta stimulated, 500 pg/mL final; actives 1.2% (n = 410,000); Potency, µM (highest dose often 46.1 µM), for inactives: top-dose activity, negative = inhibition, most hits filed as inhibitors; also: potency is read from the fitted curve at half-maximal effect; % is scaled to controls: 0 for no effect and ±100 for the full control effect; nearly all actives have a fitted effect of over 65% in size
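HEPG2 CAGA-GFP reporter cells (1000/well, DMEM with 1% FBS) received compounds, then recombinant TGF-beta at 500 pg/mL final for 18 hours at 37 degrees C. Per-cell GFP summed per well was normalised to unstimulated and stimulated DMSO controls before curve fitting.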
TDP1 cell noCPT: qHTS for Inhibitors of human tyrosyl-DNA phosphodiesterase 1 (TDP1): qHTS in cells in absence of CPT; DT40 Tdp1-/- hTDP1 cells, no CPT, ATP luminescence, 48 h; Potency, µM (doses to about 46.2 µM), inactives show at the highest dose activity change, negative = growth inhibition, most hits filed as inhibitors; actives 15% (n = 420,000); AID 686978, 2013; also: potency is read from the fitted curve at half-maximal effect; % is scaled to controls: 0 for no effect and ±100 for the full control effect; nearly all actives have a fitted effect of over 55% in size
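Growth of hTDP1-complemented DT40 Tdp1-knockout cells is measured by ATP luminescence after at least 48 hr compound exposure at 37 °C, with DMSO substituting for the 20 nM CPT used in the parallel screen.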
IL-1B inflam inh: qHTS for Inhibitors of Inflammasome Signaling: IL-1-beta AlphaLISA Primary Screen; THP-1 LPS/ATP IL-1B secretion, AlphaLISA, 16 h; active compounds read low; activity change, % at 57.5 µM; actives 4.7% (n = 360,000); in the data active = activity change below about -50%; inconclusive = mostly about -30% to -49%; also: % is scaled to controls: 0 for no effect and ±100 for the full control effect
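THP-1 cells pretreated 1 hr with compounds (up to 57.5 uM final), then stimulated with LPS (250 ng/mL final) plus ATP (1.25 mM final); secreted IL-1B measured by AlphaLISA after 16 hr, decreased signal indicating inhibition.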
S-ASM inh: Inhibitors of Secretory Acid Sphingomyelinase (S-ASM): qHTS. placental ASM, HMU-PC fluorogenic substrate, 60 min. Potency, µM (highest dose often 57.5 µM), without a hit: at the top dose activity change, negative = inhibition, usual class: inhibitors. actives 0.006% (n = 340,000). AID 504937, 2011; also: potency is read from the fitted curve at half-maximal effect
Target sequence (P17405 47-631 limits assumed): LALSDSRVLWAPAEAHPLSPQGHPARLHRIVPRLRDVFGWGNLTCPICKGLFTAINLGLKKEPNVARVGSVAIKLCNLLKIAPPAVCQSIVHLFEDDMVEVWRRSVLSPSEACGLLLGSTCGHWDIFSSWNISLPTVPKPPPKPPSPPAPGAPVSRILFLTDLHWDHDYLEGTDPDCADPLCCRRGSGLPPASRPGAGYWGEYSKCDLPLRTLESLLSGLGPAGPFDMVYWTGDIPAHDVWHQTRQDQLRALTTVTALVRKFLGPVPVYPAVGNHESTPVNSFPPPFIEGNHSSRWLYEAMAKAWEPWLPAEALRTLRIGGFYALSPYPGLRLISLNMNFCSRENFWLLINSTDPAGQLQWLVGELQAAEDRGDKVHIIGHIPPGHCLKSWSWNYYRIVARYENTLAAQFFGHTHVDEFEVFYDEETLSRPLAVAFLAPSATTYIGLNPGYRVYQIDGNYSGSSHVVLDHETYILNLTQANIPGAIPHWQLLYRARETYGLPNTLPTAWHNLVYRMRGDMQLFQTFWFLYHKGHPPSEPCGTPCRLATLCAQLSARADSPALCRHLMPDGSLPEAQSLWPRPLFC
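Human placenta-derived ASM enzyme was preincubated with compound for 10 minutes at room temperature, then given fluorogenic substrate HMU-PC0 (9 uM final) for 60 minutes at 37 °C; a pH 10 stop preceded fluorescence reading at Ex 386/Em 447 nm.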
HepG2 tox: qHTS for Inhibitors of TGF-b: Cytotox Counterscreen | Potency, µM (top dose mostly 46.1 µM), without a hit: at the highest dose activity change, negative = cytotoxicity, most hits filed as cytotoxic | actives 0.76% (n = 410,000) | HepG2 CAGA-GFP viability, ATP luminescence, 18 h | AID 588856, 2011; also: potency is read from the fitted curve at half-maximal effect
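CellTiter-Glo luminescence gave cytotoxicity after 18 hours at 37 degrees C. The cells were HepG2 CAGA-GFP in 1% FBS DMEM, stimulated with 500 pg/mL TGF-beta after compound addition. %Activity was normalised to no-cell wells (complete cell-killing) and DMSO (no toxicity), and curves were fitted and classified.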
Active calls of the source: *; i = inactive; ? = inconclusive; nt = not tested or not shown; [ ] = dose if it differs, or a comment. In the library only some 19% were active in any assay of this set; here they are far more common. Unless noted, calls follow the shape of the dose curve; as a rule, active = well fitted curve in the direction sought with a large enough effect; inconclusive = small, poorly fitted or top-dose-only effect, or another doubt; inactive = no such curve, though single readings can be large; an effect the other way counts as inactive or inconclusive.

SMILES	DT40 TDP1 CPT	TGFb SMAD3 inh	TDP1 cell noCPT	IL-1B inflam inh	S-ASM inh	HepG2 tox
COc1ccc(C2c3c(oc4ccc(Cl)cc4c3=O)C(=O)N2CCCN(C)C)cc1OC (stereo unspecified)	-15%	4%	?	nt	nt	11%
COc1ccc(Nc2cc(C)nc3ncnn23)c(OC)c1	-1%	4%	0%	29	2%	1%
CCNC(=S)N/N=C(\C)c1ccc(Cl)s1	4.1µM*	-4%	4.1µM*	0	-4%	7%
CCNc1c([N+](=O)[O-])c(=O)n(CC)c2ccccc12	-2%	-13%	-13%	-9	0%	-2%
O=C(CN1C(=O)CCc2cc(S(=O)(=O)N3CCOCC3)ccc21)NCc1ccccc1	7%	?	0%	nt	nt	0%
Cc1ccc2c(c1)c1c(c(=O)n(-c3cccc(Cl)c3)c(=O)n1CC(=O)NCC1CCCO1)n2C (stereo unspecified)	-22%	-20%	-21%	nt	nt	0%
COc1ccc(-c2nc3ccc(NC(=O)CO)cc3c(=O)n2Cc2cccc(Cl)c2)cc1COc1ccc(NC(C)=O)cc1	11µM*	nt	13µM*	nt	nt	nt
COc1ccc(C)cc1NC(=O)C(Sc1nnc(-c2ccncc2)n1-c1ccc(Cl)cc1)c1ccccc1 (stereo unspecified)	?	?	16µM*	-59*	-14%	-19%
CN(C)c1ccc(-c2nc(N(C)Cc3ccco3)c3ccccc3n2)cc1	29µM*	nt	16µM*	nt	nt	nt
Cc1ccc(-c2nc3ccccc3n2C(C(=O)NC(C)(C)C)C2CC2)cc1 (stereo unspecified)	21µM*	nt	?	76	nt	nt
COc1ccc(C(=O)NCc2nnc(SCC(=O)NO)n2Cc2ccccc2)cc1	18µM*	?	?	?	?	-15%
CC(C)(C)NC(=O)COC(=O)c1c2c(nc3ccccc13)CCC2	?	-11%	9.2µM*	22	-1%	2%
Cc1cccc2c1-c1sc(C(=O)N3CCN(c4ccccc4)CC3)cc1CO2	8.2µM*	-21%	16µM*	nt	nt	-32%
COc1ccc(-n2c(SCc3ccccc3F)nc3c([nH]c4ccccc43)c2=O)cc1	?	19%	?	nt	nt	-20%
Cc1ccccc1Cn1c(=O)n(Cc2ccco2)c(=O)c2oc3ccccc3c21	2%	-2%	-2%	nt	nt	-4%
Cc1ccc(CN2C(=O)C(F)(F)Oc3ccccc32)cc1	11%	20%	1%	16	nt	17%
CCOC(=O)C1CCN(C(=O)CCNC(=O)c2ccccc2OC)CC1	-1%	27%	-19%	-2	7%	0%
COc1ccccc1CNC(=O)COC(=O)c1ccc2c(=O)n3c(nc2c1)CCCCC3	1%	-7%	7%	-8	0%	-7%
Cc1cc(Br)c(NC(=O)Cn2c([N+](=O)[O-])cnc2C)cc1C	-28%	0%	-3%	-10	1%	-3%
O=c1c(Cc2ccccc2)c(O)c2cccc3c4c(n1c23)CCCC4	3%	14µM*	-1%	16	15%	-34%
COc1cc2c(cc1OC)CN(C(=O)Cc1c(F)cccc1Cl)CC2	-28%	-3%	?	-6	-17%	-2%
COc1cc(-c2cnc3c(NC(C)=O)cc(-c4ccc(N5CCN(C)CC5)cc4)cn23)cc(OC)c1OC	4.6µM*	-7%	4.6µM*	-87*	nt	-78%
COc1ccc(Cl)cc1NC(=O)CN(C)C(=O)CN1C(=O)NC(C)(c2ccc3ccccc3c2)C1=O (stereo unspecified)	?	?	15µM*	-53*	-12%	-9%
CCCc1nnc(NC(=O)CCC(=O)N2CCN(Cc3ccc(Cl)cc3)CC2)s1	16µM*	-1%	?	19	4%	1%
CCOC(=O)C1(C)CCCN(C(=O)c2ccccc2)C1 (stereo unspecified)	?	-9%	-7%	-3	nt	-38%
SMILES	DT40 TDP1 CPT	TGFb SMAD3 inh	TDP1 cell noCPT	IL-1B inflam inh	S-ASM inh	HepG2 tox
COc1ccc(/C=C2\SC(=O)N=C2N)cc1OC	?	15%	-8%	8	13%	-10%
CCn1c(=O)c2sccc2n2c(CCC(=O)Nc3ccc(OC)cc3OC)nnc12	-6%	4%	4%	nt	nt	0%
Cn1ccc2c(-c3ccc4c(c3)OCCO4)cc3c(c21)C1CCC3C1 (stereo unspecified)	?	?	?	2	nt	-21%
O=C(c1ccc([N+](=O)[O-])o1)N1CCN(c2nc3ccc(F)cc3s2)CC1	21µM*	1%	23µM*	-16	-12%	6%
COc1c(C)cc(Br)cc1C(=O)Nc1ccc(S(N)(=O)=O)cc1	1%	1%	-18%	-4	0%	3%
Cn1c(=O)c(C(=O)NNC(=O)c2cccc(Cl)c2)c(O)c2ccccc21	18µM*	?	13µM*	?	1%	-31%
Cc1ccc(NC(=O)c2ccc(CNc3c(N4CCC(C)CC4)c(=O)c3=O)cc2)cc1	3%	3%	-1%	12	-2%	18%
CC(=O)Nc1ccc(/C=C/c2sc3ccccc3[n+]2CCCCI)cc1	?	15%	?	nt	nt	-21%
CCn1ccc(C(=O)Nc2ccc(S(=O)(=O)Nc3ccccc3OC)cc2)n1	-11%	11%	?	-5	0%	-10%
CC1CCCC(NC(=O)c2cccc(S(=O)(=O)N3CCN(c4ccccc4)CC3)c2)C1C (stereo unspecified)	18µM*	-33%	13µM*	12	nt	0%
O=C(Nc1cccc(S(=O)(=O)N2CCCCC2)c1)c1ccc([N+](=O)[O-])o1	6.5µM*	?	4.1µM*	-92*	-3%	-59%
Cc1ccc(CNC(=O)c2ccc3c(c2)NC(=O)C(CS(=O)(=O)Cc2cccc(F)c2)N3)cc1 (stereo unspecified)	-10%	12%	4%	nt	nt	-7%
CCOc1ccc(NC(=O)Cn2nnc(C(=O)NCc3cccs3)c2N)cc1	-14%	21%	15%	66	7%	1%
CCCSc1ncc(Cl)c(C(=O)Nc2ccc(S(=O)(=O)N(C)c3ccccc3)cc2)n1	?	nt	21µM*	nt	nt	-12%

Source: PubChem BioAssay
